# From PubChem BioAssay (NCI)
# This is part of a sample that, as a whole, favours compounds with a hit. Of some 79,000 tested, about 15% had one in any assay. A number with no mark means an inactive call. Calls of active or inactive are those of the source. No stated cut-off is given here; in the data, active means growth inhibition above about 70%; inactive means the rest.
# Columns and labels:
# [1] = NCI Yeast Anticancer Drug Screen. Data for the rad52 strain (AID 147);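 further: 0% = growth of vehicle-treated control cultures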; conditions: S. cerevisiae rad52 mutant growth inhibition, stronger effect = higher value
# Procedure, shortened: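 Inhibition of yeast growth, referenced to vehicle controls, was the measured output for a strain with defective DNA damage repair.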
# [2] = NCI Yeast Anticancer Drug Screen. Data for the wt1 strain (AID 149);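 further: 0% = growth of vehicle-treated wt1 cultures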; conditions: S. cerevisiae wt1 strain (SPY 50644) growth inhibition, stronger effect = higher value
# Procedure, shortened: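 Readout: yeast growth inhibition, normalised to vehicle controls, in the wt1 strain exposed to test compounds.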
# [3] = NCI Yeast Anticancer Drug Screen. Data for the rad50EPP+ strain (AID 151);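 further: 0% = growth of vehicle-treated control cultures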; conditions: S. cerevisiae rad50 mutant strain, stronger effect = higher value
# Procedure, shortened: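 Genetically defined yeast (rad50EPP+, DNA damage repair alteration) is grown with compound, and inhibition of growth is expressed relative to vehicle-treated controls.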
# [4] = NCI Yeast Anticancer Drug Screen. Data for the mgt1 strain (AID 153); conditions: S. cerevisiae mgt1 mutant growth inhibition, stronger effect = higher value
# Procedure, shortened: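 In the mgt1 strain, test compounds were added and growth inhibition was determined relative to vehicle-treated controls.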
# [5] = NCI Yeast Anticancer Drug Screen. Data for the rad50 strain (AID 155);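 further: 0% = growth of vehicle-only cultures of the same strain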; conditions: S. cerevisiae rad50 strain growth inhibition, stronger effect = higher value
# Procedure, shortened: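 Compounds were tested on a yeast strain with an engineered DNA damage repair alteration; the reported value is growth inhibition normalised to vehicle treatment.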
# [6] = NCI Yeast Anticancer Drug Screen. Data for the mec2-1 strain (AID 157); conditions: S. cerevisiae mec2-1 strain, stronger effect = higher value
# Procedure, shortened: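 Each compound was tested on mec2-1 yeast, a strain altered in DNA damage repair or cell cycle control. Growth inhibition is reported relative to vehicle.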
# [7] = NCI Yeast Anticancer Drug Screen. Data for the rad14 strain (AID 159);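 further: 0% = growth of vehicle-treated control cultures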; conditions: S. cerevisiae rad14 strain growth inhibition, stronger effect = higher value
# Procedure, shortened: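 Compound-treated yeast with a defined DNA-repair lesion; growth inhibition normalised to vehicle-treated cultures.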
# [8] = NCI Yeast Anticancer Drug Screen. Data for the sgs1 mgt1 strain (AID 161);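 further: 0% = growth of cultures given vehicle only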; conditions: S. cerevisiae sgs1 mgt1 strain, stronger effect = higher value
# Procedure, shortened: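 Genetically altered yeast, compound exposure, growth inhibition relative to vehicle.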
# [9] = NCI Yeast Anticancer Drug Screen. Data for the CLN2oe strain (AID 163);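 further: 0% = growth of vehicle-only control cultures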; conditions: S. cerevisiae CLN2oe strain, stronger effect = higher value
# Procedure, shortened: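 First, the altered yeast strain was treated with each compound; second, its growth was measured; finally, inhibition was derived by comparison with vehicle controls.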
# [10] = NCI Yeast Anticancer Drug Screen. Data for the cln2 rad14 strain (AID 165);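 further: 0% = growth equal to vehicle treated cultures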; conditions: S. cerevisiae cln2 rad14 strain, stronger effect = higher value
# Procedure, shortened: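 Test compounds were added to cln2 rad14 yeast cultures; inhibition of growth was then determined by comparison with vehicle treatment.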
# [11] = NCI Yeast Anticancer Drug Screen. Data for the bub3 strain (AID 167); conditions: S. cerevisiae bub3 mutant strain, stronger effect = higher value
# Procedure, shortened: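 Growth of a checkpoint-deficient yeast mutant is measured after compound exposure. Values represent inhibition relative to vehicle.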
# [12] = NCI Yeast Anticancer Drug Screen. Data for the wt2 strain (AID 169);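 further: 0% = growth of vehicle-treated yeast cultures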; conditions: S. cerevisiae wt2 strain growth inhibition, stronger effect = higher value
# Procedure, shortened: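 The panel's yeast strains carry defined changes in DNA repair or cell cycle genes. Each strain is grown with compound, and growth loss is scored relative to vehicle.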
# [13] = NCI Yeast Anticancer Drug Screen. Data for the mlh1 strain (AID 171);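 further: 0% = growth of vehicle-treated control cultures of the same strain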; conditions: S. cerevisiae mlh1 strain growth inhibition, stronger effect = higher value
# Procedure, shortened: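 Inhibition values reflect reduced yeast growth in the presence of compound, referenced to vehicle controls, using a strain chosen for its alteration in DNA repair or cell cycle control.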
# [14] = NCI Yeast Anticancer Drug Screen. Data for the sgs1 strain (AID 173);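 further: 0% = growth of vehicle-only control cultures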; conditions: S. cerevisiae sgs1 mutant, stronger effect = higher value
# Procedure, shortened: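 Vehicle-treated cultures served as reference for growth inhibition of a yeast strain altered in DNA damage repair or cell cycle control after compound exposure.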
# [15] = NCI Yeast Anticancer Drug Screen. Data for the mlh1 rad18 strain (AID 175); conditions: S. cerevisiae mlh1 rad18 strain growth inhibition, stronger effect = higher value
# Procedure, shortened: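 Inhibition values reflect reduced growth of mutant yeast versus vehicle-treated controls following compound exposure; the mutations affect DNA damage repair.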
# [16] = NCI Yeast Anticancer Drug Screen. Data for the rad18 strain (AID 177); conditions: S. cerevisiae rad18 mutant growth inhibition, stronger effect = higher value
# Procedure, shortened: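 Steps: expose repair-mutant yeast to compound; measure growth; express as inhibition relative to vehicle control.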
# [17] = at 5.0 µM (retest, dose inferred, filed as 0.5)
# [18] = at 50.0 µM (retest, dose inferred, filed as 5.0)
smiles,measurement,setting,value
O=C1C=C(N2CCN(c3ccccn3)CC2)C(=O)c2c(O)ccc(O)c21,growth inhibition,[1]; at 1.2 µM,3%
same,growth inhibition,[1]; at 3.7 µM,8%
same,growth inhibition,[1]; at 11.0 µM,19%
same,growth inhibition,[1]; at 33.0 µM,33%
same,growth inhibition,[1]; at 100.0 µM,45%
same,growth inhibition,[2]; at 1.2 µM,10%
same,growth inhibition,[2]; at 3.7 µM,13%
same,growth inhibition,[2]; at 11.0 µM,15%
same,growth inhibition,[2]; at 33.0 µM,21%
same,growth inhibition,[2]; at 100.0 µM,26%
same,growth inhibition,[3]; at 1.2 µM,-4%
same,growth inhibition,[3]; at 3.7 µM,-3%
same,growth inhibition,[3]; at 11.0 µM,4%
same,growth inhibition,[3]; at 33.0 µM,17%
same,growth inhibition,[3]; at 100.0 µM,26%
same,growth inhibition,[4]; at 1.2 µM,5%
same,growth inhibition,[4]; at 3.7 µM,8%
same,growth inhibition,[4]; at 11.0 µM,14%
same,growth inhibition,[4]; at 33.0 µM,20%
same,growth inhibition,[4]; at 100.0 µM,47%
same,growth inhibition,[5]; at 1.2 µM,-3%
same,growth inhibition,[5]; at 3.7 µM,-8%
same,growth inhibition,[5]; [17],28%
same,growth inhibition,[5]; at 11.0 µM,0%
same,growth inhibition,[5]; at 33.0 µM,37%
same,growth inhibition,[5]; [18],94% (active)
same,growth inhibition,[5]; at 50.0 µM,84.5% (active)
same,growth inhibition,[5]; at 100.0 µM,55%
same,growth inhibition,[6]; at 1.2 µM,7%
same,growth inhibition,[6]; at 3.7 µM,8%
same,growth inhibition,[6]; [17],-17%
same,growth inhibition,[6]; at 11.0 µM,10%
same,growth inhibition,[6]; at 33.0 µM,19%
same,growth inhibition,[6]; [18],84% (active)
same,growth inhibition,[6]; at 50.0 µM,65.2%
same,growth inhibition,[6]; at 100.0 µM,27%
same,growth inhibition,[7]; at 1.2 µM,9%
same,growth inhibition,[7]; at 3.7 µM,14%
same,growth inhibition,[7]; at 11.0 µM,29%
same,growth inhibition,[7]; at 33.0 µM,69%
same,growth inhibition,[7]; at 100.0 µM,87% (active)
same,growth inhibition,[8]; [17],8%
same,growth inhibition,[8]; [18],91% (active)
same,growth inhibition,[8]; at 50.0 µM,82.7% (active)
same,growth inhibition,[9]; at 1.2 µM,11%
same,growth inhibition,[9]; at 3.7 µM,7%
same,growth inhibition,[9]; at 11.0 µM,13%
same,growth inhibition,[9]; at 33.0 µM,21%
same,growth inhibition,[9]; at 100.0 µM,21%
same,growth inhibition,[10]; [17],-6%
same,growth inhibition,[10]; [18],15%
same,growth inhibition,[10]; at 50.0 µM,25.9%
same,growth inhibition,[11]; at 1.2 µM,4%
same,growth inhibition,[11]; at 3.7 µM,3%
same,growth inhibition,[11]; [17],5%
same,growth inhibition,[11]; at 11.0 µM,10%
same,growth inhibition,[11]; at 33.0 µM,23%
same,growth inhibition,[11]; [18],71% (active)
same,growth inhibition,[11]; at 50.0 µM,88.8% (active)
same,growth inhibition,[11]; at 100.0 µM,34%
same,growth inhibition,[12]; at 1.2 µM,4%
same,growth inhibition,[12]; at 3.7 µM,9%
same,growth inhibition,[12]; at 11.0 µM,15%
same,growth inhibition,[12]; at 33.0 µM,32%
same,growth inhibition,[12]; at 100.0 µM,52%
same,growth inhibition,[13]; at 1.2 µM,7%
same,growth inhibition,[13]; at 3.7 µM,12%
same,growth inhibition,[13]; at 11.0 µM,21%
same,growth inhibition,[13]; at 33.0 µM,42%
same,growth inhibition,[13]; at 100.0 µM,75% (active)
same,growth inhibition,[14]; at 1.2 µM,8%
same,growth inhibition,[14]; at 3.7 µM,11%
same,growth inhibition,[14]; at 11.0 µM,22%
same,growth inhibition,[14]; at 33.0 µM,63%
same,growth inhibition,[14]; at 100.0 µM,82% (active)
same,growth inhibition,[15]; [17],10%
same,growth inhibition,[15]; [18],94% (active)
same,growth inhibition,[15]; at 50.0 µM,72.5% (active)
same,growth inhibition,[16]; at 1.2 µM,1%
same,growth inhibition,[16]; at 3.7 µM,4%
same,growth inhibition,[16]; at 11.0 µM,17%
same,growth inhibition,[16]; at 33.0 µM,46%
same,growth inhibition,[16]; at 100.0 µM,68%
